# Anthrax LF inh2 – anthrax lethal factor protease inhibition. P15917. multiplex microsphere protease cleavage assay, LF. inhibition, % at 10 µM. 360,000 compounds, 0.12% hits; note: plate controls were buffer without enzyme for full effect and enzyme alone for no effect
# Target sequence (P15917 whole entry, looked up): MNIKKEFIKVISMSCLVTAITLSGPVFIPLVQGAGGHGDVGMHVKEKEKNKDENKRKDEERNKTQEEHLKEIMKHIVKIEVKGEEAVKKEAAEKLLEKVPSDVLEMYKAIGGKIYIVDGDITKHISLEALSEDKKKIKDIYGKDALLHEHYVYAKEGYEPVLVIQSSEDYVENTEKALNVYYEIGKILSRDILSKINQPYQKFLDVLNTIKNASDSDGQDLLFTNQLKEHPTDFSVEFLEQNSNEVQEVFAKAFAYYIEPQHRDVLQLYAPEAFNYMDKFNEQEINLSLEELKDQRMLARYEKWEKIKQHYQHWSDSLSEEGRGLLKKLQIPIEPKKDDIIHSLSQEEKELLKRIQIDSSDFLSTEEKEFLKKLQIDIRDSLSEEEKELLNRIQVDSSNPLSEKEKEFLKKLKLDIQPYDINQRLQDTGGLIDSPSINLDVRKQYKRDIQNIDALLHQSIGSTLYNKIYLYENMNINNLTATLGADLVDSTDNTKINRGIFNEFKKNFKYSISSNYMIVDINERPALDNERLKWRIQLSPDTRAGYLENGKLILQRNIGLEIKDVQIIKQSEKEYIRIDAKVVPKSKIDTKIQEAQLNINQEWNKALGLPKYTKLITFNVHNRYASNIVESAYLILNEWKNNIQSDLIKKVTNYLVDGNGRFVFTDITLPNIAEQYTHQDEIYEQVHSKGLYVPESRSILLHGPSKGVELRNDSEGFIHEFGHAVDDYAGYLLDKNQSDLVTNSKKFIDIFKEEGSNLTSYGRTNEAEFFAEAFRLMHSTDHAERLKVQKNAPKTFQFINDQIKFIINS
# BoNT-F LC inh – BoNT F light chain protease inhibition; inhibition, % at 10 µM; Multiplex microsphere protease cleavage assay, flow cytometry; 360,000 compounds, 0.22% hits; AID 588497; in the data active = inhibition above about 35%, passing the limit was not always enough; inconclusive = no clear call, values can overlap the other calls; note: plate controls were buffer without enzyme for full effect and enzyme alone for no effect
# Mtb FBA inh – Mtb fructose-bisphosphate aldolase inhibition; P9WQA3; purified M. tuberculosis FBA, fluorescence read-out; inhibition, % at 1 µM; 360,000 compounds, 2.3% hits; AID 588726; in the data active = inhibition above about 27%;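 note: 0% = vehicle and 100% = reference inhibitor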
# BoNT A protease – BoNT A light chain protease inhibition. AID 588499. 360,000 compounds, 0.17% hits. inhibition, % at 10 µM. multiplex microsphere protease substrate cleavage, flow cytometry; note: plate controls were buffer without enzyme for full effect and enzyme alone for no effect
# Autofluor counter – compound fluorescence in toxin protease inhibitor counterscreen. compound autofluorescence counterscreen, microsphere flow cytometry; hits give high values. fluorescence intensity (concentration not given with the values). 360,000 compounds, 3.1% hits; in the data active = fluorescence intensity above about 16000; inconclusive = no clear call, values can overlap the other calls
# GDH-TPI counter – inhibits GDH-TPI coupling enzymes, artifact for Mtb FBA screen | 360,000 compounds, 1.2% hits | AID 588335 | GDH-TPI coupled enzyme counterscreen, NADH absorbance | inhibition, % at 4.8 µM; in the data active = inhibition above about 30%;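 note: 0% = DMSO wells and 100% = wells lacking the enzyme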
# * marks the source's active call; other numbers are inactive results; ? = inconclusive; . = no result given; + = active, no number. Hits are enriched below; roughly 6.6% of the tested compounds scored in any of these assays. Cut-off read from the data, not from the text of the source, unless noted: active = inhibition above about 30%; inconclusive = no clear call, values can overlap the other calls; inactive = below that.
SMILES,Anthrax LF inh2,BoNT-F LC inh,Mtb FBA inh,BoNT A protease,Autofluor counter,GDH-TPI counter
COc1ccc(C2NC(=O)C(C)S2)cc1 (stereo not drawn),-3.5,-8.8,1.0,-4.6,24997*,-4.9
O=C(COc1ccc2c3c(c(=O)oc2c1)CCCC3)NCc1cccnc1,4.7,20.7,7.3,13.2,3420,0.0
Nc1cc(N)nc(SCC(=O)N2CCCCC2)n1,8.0,-3.4,1.4,-0.9,6934,8.3
Cc1cc(C(=O)N/N=C/c2c(C)n(C)c3ccccc23)n[nH]1,-2.1,-2.2,0.1,-0.4,2205,56.8*
O=C(Nc1ccccc1C(=O)N/N=C/c1ccc(F)cc1)c1ccccc1Br,-5.9,-4.1,0.8,-1.3,7962,4.6
C=CCn1cccc(/C=C/C(=O)c2ccc(C(C)(C)C)cc2)c1=S,13.3,-6.5,-3.3,29.9*,2571,11.5
O=C(O)c1ccc(-n2cccn2)nc1,1.4,-0.6,0.9,-0.5,2654,-0.4
O=C(Nc1ccc(F)cc1F)N1CCCCC1c1cccnc1 (stereo not drawn),0.5,-0.9,-3.9,?,22683*,7.7
CC(=O)Nc1cnn(Cc2ccc(Br)cc2)c1,-2.2,-3.3,0.9,-2.9,24279*,6.2
Cc1cc(C)cc(NS(=O)(=O)c2ccc3oc(=O)ccc3c2)c1,-0.3,-0.9,6.4,-0.4,23250*,12.4
COC(=O)c1ccc(CC(=O)c2ccc(O)cc2O)o1,-2.6,-0.7,-3.0,-0.9,3264,32.5*
COc1ccc(OCc2cc(C(=O)N3C[C@H]4CC[C@H]3C4)no2)c(Cl)c1,1.2,4.3,1.6,1.2,?,2.4
Cc1ccc2nc(SCc3cn4cccnc4n3)[nH]c2c1,-0.6,-2.3,2.9,-1.0,3056,-5.3
C=CCOC(=O)c1cc(-c2ccc(/C=C3\C(=O)NC(=O)C(C#N)=C3C)o2)ccc1Cl,2.5,1.9,5.9,0.6,5030,34.2*
Clc1ccc(Sc2cc(Cl)c(-c3ccccc3)nn2)cc1,3.0,-24.4,3.4,0.1,4889,5.6
O=C(NC1CCCCC1)N1CCC(c2nc3ccc(Cl)cc3[nH]2)CC1,-4.6,-1.3,3.9,-0.7,16224*,5.6
O=C(N/N=C\c1ccc(COc2ccc([N+](=O)[O-])cc2)o1)c1ccc(Cl)cc1,-0.6,2.4,-0.4,-0.1,3156,41.8*
Cc1cccn2c(=O)c3cc(C(=O)NCc4cccnc4)c(=N)n(CC4CCCO4)c3nc12 (stereo not drawn),2.6,1.1,+,-3.3,3954,5.8
Cc1ccc(S(=O)(=O)NCc2cccc([N+](=O)[O-])c2)cc1,-5.2,-3.6,-2.2,-0.5,3544,2.6
C#CCOc1ccc(C2C3=C(CC(C)(C)CC3=O)N(CC(=O)O)C3=C2C(=O)CC(C)(C)C3)cc1OC,-4.6,?,2.0,-2.6,4137,5.9
COC(=O)c1ccccc1-c1ccc(/C=N/Nc2nc(N3CCCC3)nc(N3CCCC3)n2)o1,13.6,?,22.9,-5.1,3427,60.5*
Cc1cccc(C(=Cc2ccc([N+](=O)[O-])cc2)C(=O)O)c1,0.9,-4.5,-3.5,0.1,3570,21.2
O=C(N/N=C/c1cccc2ccccc12)c1ccc(CN2CCOCC2)cc1,-1.7,-9.4,6.4,1.8,3588,41.4*
CCC(C)(C)n1nnnc1C(c1cc2ccc(OC)cc2[nH]c1=O)N1CCc2ccccc2C1 (stereo not drawn),0.8,-2.2,1.0,0.9,11391,12.9
CN(C)/C=C1\N=C(c2ccccc2)OC1=O,-0.4,-2.6,-3.3,-0.1,1916,34.6*
SMILES,Anthrax LF inh2,BoNT-F LC inh,Mtb FBA inh,BoNT A protease,Autofluor counter,GDH-TPI counter
CCN(CC)S(=O)(=O)c1ccc(N/N=C(\C)c2ccncc2)c([N+](=O)[O-])c1,1.1,15.6,-0.4,1.7,3794,0.7
COc1ccc(CNc2oc(-c3cccc4ccccc34)nc2C#N)cc1,-3.7,-2.7,147.2*,-0.7,19935*,9.6
COc1ccc(NS(=O)(=O)c2ccc(NC(=S)NC(=O)c3ccc(Br)cc3)cc2)nn1,1.5,3.0,-0.2,1.1,9685,3.8
CCCCN1C(=S)NC[C@@H]1Cc1ccc(O)cc1,3.9,-6.0,-0.8,-0.4,3390,-7.4
Cn1c(SCC(=O)N2CCN(c3ccccc3)CC2)nnc1-c1ccncc1,5.4,5.7,-1.1,-0.1,3570,11.6
Fc1cccc(/C=N/NC(=S)Nc2ccccc2Cl)c1,-3.1,-3.4,0.4,0.1,2012,9.9
O=C(c1cccs1)N1CCN(C2CCN(Cc3ccccc3)CC2)CC1,2.9,5.3,1.2,0.1,3609,3.5
CC1CCN(N=Nc2nc3c([nH]2)c(=O)n(C)c(=O)n3C)CC1,-8.3,-8.6,-2.1,-0.3,4242,31.5*
O=C(NCc1ccccc1)C1C2C=CC3(CN(Cc4cccnc4)C(=O)C13)O2 (stereo not drawn),-1.8,0.9,0.3,1.6,19359*,-7.4
CN(/N=C/c1cc(Cl)cc(Cl)c1O)c1c(Cl)cccc1[N+](=O)[O-],15.0,?,-4.4,2.4,4772,37.4*
Cc1ccc(N(CN2CCCC2=O)C(=O)c2ccc(OC(C)C)cc2)cc1,-1.5,0.9,-0.4,?,19242*,4.1
COc1cc(/C=N/N2C(=O)C3C4c5ccccc5C(c5ccccc54)C3C2=O)ccc1O (stereo not drawn),-1.7,-8.8,0.6,-0.6,2111,34.1*
Cc1nc(CCNC(=O)CC2C(=O)NCCN2Cc2ccccc2)nc2c1CCC2 (stereo not drawn),0.9,-2.7,3.5,2.0,4244,9.6
Cc1ccsc1C(=O)Nc1ccccc1N1CCOCC1,-5.0,4.4,0.3,4.1,18871*,-11.4
CCOC(=O)C1=C(C)OC(N)=C(C#N)C1c1cccs1 (stereo not drawn),-3.2,-6.9,-0.8,-1.1,4194,3.1
CC(=O)c1cccc(-c2ccnc3c2CC(C(=O)Nc2cccc(C(F)(F)F)c2)O3)c1 (stereo not drawn),-3.9,0.2,-3.0,0.4,3638,-4.6
COCCCn1c(-c2ccco2)nc2ccccc2c1=O,-4.6,9.4,0.4,1.3,3642,10.6
Nc1nc(Nc2ccc(Cl)cc2)nc(NCCO)c1[N+](=O)[O-],4.4,-4.9,2.2,-0.4,6225,20.7
O=S(=O)(c1ccc(NC(=S)N/N=C/c2cccc(Oc3ccccc3)c2)cc1)N1CCOCC1,-0.6,-3.8,1.5,-0.8,2873,17.9
CS(=O)(=O)NCCSCc1c(Cl)cccc1Cl,0.2,-2.1,-1.5,-1.8,17037*,9.3
CCOc1cccc(-c2cc(N3CCN(CCO)CC3)n3nccc3n2)c1,-13.0,-19.5,16.1,0.6,2681,16.8
C=C1CCN([C@@H](Cc2ccccc2)C(=O)NCCC(C)C)S(=O)(=O)c2ccccc21,9.4,-5.0,2.0,-0.2,3125,5.2

# Compound activity: PubChem, several laboratories
